How the values were obtained:
Assay in all cases: log2 ratio of Biotin-Ahx-Ub-VS probe labelling (fragment/DMSO); higher = less target engagement (more negative = stronger competition), active = hit call of the paper (q ≤ 0.05, log2 ratio ≤ -1)
Conditions in all cases: compound concentration: 200 uM; treatment time: 3 h
USP42 = biological target: T1, USP42 (UniProt Q9H9J4)
T1 sequence (whole entry): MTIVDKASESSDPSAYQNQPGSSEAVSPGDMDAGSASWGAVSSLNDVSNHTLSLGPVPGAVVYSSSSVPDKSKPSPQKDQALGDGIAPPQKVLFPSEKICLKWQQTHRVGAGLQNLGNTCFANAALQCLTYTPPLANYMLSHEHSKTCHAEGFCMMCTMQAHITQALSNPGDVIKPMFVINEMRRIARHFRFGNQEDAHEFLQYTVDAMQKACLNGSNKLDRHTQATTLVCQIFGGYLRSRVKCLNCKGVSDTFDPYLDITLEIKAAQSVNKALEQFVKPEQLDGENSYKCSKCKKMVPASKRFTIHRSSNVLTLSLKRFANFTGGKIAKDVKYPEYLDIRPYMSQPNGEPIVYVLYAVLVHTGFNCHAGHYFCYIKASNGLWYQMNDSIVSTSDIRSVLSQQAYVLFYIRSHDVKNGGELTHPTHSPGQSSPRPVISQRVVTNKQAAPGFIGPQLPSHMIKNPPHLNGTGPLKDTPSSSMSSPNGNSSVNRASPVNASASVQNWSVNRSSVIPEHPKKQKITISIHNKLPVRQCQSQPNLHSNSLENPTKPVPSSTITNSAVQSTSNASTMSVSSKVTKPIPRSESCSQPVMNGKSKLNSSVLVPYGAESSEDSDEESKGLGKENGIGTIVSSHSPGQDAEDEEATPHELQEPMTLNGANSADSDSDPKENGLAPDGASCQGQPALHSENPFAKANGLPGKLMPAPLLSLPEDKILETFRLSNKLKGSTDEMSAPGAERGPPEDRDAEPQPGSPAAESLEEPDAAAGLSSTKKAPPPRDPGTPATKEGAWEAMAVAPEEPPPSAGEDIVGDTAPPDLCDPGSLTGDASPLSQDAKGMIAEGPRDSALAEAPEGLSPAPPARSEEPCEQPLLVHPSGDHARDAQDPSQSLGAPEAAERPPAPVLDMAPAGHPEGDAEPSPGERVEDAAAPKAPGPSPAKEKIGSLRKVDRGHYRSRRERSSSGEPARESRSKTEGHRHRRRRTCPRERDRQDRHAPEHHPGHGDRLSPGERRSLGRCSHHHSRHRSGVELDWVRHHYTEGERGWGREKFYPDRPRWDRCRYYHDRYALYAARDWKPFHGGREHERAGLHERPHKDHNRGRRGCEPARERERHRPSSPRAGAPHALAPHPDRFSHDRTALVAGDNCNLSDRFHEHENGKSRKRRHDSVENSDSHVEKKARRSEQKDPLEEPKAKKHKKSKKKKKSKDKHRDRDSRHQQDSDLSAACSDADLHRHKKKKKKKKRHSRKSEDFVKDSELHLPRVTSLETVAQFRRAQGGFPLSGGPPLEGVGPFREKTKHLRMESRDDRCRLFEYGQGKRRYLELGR
Summary of the method: (§1)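 Triplicate samples of HEK293T lysate, 495 µg each, received fragment at 200 µM or vehicle for 3 h, followed by Biotin-Ahx-Ub-VS (0.5 µM final) for 1 h. After NeutrAvidin enrichment of labelled DUBs and LysC/trypsin digestion, peptides were run by diaPASEF LC-MS/MS. The values are average log2 fragment/vehicle ratios from global-median-normalised Spectronaut label-free quantities, tested by unpaired t-test on proteins having ≥2 unique peptides.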

USP46 = USP46 (UniProt P62068)
Summary of the method: as §1

USP47 = biological target: T2, USP47 (UniProt Q96K76)
T2 sequence (whole entry): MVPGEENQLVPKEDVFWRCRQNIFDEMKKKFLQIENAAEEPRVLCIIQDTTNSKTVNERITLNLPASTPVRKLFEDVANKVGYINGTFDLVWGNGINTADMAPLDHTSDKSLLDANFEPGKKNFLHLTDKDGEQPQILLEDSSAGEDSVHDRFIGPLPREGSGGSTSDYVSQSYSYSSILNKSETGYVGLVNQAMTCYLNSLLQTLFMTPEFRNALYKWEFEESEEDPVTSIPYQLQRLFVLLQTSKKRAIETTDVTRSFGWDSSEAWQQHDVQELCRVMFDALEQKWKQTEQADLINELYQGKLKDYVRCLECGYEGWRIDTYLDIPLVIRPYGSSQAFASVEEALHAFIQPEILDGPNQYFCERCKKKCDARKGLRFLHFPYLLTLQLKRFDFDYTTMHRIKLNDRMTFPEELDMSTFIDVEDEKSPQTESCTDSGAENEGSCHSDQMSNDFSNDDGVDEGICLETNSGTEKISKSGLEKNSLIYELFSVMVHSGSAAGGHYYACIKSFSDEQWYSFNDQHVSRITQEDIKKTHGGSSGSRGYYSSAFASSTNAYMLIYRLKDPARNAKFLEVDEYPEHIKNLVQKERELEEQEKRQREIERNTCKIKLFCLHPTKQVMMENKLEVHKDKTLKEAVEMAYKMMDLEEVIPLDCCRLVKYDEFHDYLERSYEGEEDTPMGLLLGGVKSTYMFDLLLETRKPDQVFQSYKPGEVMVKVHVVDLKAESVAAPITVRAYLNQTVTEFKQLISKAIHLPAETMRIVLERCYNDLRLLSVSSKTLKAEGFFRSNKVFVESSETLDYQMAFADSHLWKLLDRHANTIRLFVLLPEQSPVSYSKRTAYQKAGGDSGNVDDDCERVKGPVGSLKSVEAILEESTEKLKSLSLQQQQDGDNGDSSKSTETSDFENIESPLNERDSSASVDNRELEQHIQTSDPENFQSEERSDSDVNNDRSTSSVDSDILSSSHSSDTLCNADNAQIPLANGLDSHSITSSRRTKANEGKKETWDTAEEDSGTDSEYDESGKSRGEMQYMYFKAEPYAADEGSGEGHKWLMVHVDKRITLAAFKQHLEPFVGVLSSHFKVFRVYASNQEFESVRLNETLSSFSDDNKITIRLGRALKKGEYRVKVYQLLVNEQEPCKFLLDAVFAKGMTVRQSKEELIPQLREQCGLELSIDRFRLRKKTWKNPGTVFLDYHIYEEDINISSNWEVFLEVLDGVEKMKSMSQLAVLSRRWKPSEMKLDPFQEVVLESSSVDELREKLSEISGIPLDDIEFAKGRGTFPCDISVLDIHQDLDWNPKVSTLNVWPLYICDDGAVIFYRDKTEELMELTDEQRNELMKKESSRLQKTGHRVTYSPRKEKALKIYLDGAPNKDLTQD
Summary of the method: as §1

USP48 = biological target: T3, USP48 (UniProt Q86UV5)
T3 sequence (whole entry): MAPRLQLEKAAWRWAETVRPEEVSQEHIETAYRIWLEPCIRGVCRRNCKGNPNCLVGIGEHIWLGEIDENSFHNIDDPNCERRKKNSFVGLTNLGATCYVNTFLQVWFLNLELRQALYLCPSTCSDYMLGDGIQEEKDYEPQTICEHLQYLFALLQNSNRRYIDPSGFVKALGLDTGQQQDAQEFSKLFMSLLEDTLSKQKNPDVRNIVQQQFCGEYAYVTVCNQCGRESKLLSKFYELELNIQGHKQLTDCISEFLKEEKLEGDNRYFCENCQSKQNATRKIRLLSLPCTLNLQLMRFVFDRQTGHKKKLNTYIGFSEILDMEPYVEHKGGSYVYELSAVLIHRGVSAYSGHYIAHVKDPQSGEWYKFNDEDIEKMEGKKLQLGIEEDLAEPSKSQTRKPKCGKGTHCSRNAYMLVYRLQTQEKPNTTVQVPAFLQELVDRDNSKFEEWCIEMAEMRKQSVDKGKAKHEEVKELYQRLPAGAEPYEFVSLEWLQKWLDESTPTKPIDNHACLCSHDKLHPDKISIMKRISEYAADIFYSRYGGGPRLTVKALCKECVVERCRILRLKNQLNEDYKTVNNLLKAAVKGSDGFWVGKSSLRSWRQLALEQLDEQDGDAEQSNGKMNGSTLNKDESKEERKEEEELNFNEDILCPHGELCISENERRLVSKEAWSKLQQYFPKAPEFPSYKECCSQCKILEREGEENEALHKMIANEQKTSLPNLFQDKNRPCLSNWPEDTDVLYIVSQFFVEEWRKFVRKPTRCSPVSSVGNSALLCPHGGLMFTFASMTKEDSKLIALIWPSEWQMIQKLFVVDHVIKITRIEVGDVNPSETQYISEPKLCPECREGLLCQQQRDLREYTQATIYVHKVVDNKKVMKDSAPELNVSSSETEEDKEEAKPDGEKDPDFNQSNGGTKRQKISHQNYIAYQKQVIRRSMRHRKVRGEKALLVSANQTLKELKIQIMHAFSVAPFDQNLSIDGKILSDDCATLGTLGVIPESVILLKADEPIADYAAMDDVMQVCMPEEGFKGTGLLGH
Summary of the method: as §1

USP5 = biological target: T4, USP5 (UniProt P45974)
T4 sequence (whole entry): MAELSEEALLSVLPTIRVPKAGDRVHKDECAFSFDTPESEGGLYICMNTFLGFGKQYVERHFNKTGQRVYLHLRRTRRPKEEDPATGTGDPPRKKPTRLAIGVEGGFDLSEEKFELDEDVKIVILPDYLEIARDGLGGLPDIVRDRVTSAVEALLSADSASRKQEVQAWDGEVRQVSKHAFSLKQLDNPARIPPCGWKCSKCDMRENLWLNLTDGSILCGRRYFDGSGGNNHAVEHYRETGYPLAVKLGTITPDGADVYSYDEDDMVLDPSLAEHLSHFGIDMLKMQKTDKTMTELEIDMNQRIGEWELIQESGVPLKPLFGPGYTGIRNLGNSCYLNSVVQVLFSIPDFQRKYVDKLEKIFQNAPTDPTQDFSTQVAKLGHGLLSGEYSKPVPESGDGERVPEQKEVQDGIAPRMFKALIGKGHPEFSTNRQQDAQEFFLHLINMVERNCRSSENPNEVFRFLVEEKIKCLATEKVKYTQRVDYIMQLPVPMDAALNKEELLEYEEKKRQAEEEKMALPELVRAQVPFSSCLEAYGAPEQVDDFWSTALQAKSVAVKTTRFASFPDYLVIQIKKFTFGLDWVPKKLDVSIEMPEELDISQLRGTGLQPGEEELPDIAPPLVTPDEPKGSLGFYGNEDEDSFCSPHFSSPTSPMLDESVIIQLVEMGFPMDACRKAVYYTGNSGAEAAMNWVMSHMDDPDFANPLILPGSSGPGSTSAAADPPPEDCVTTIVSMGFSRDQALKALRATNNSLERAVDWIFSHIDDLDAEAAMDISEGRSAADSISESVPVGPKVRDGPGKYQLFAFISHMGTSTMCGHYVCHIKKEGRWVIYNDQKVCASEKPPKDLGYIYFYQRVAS
Summary of the method: as §1

USP54 = USP54 (UniProt Q70EL1)
Summary of the method: as §1

USP7 = USP7 (UniProt Q93009)
Summary of the method: as §1

USP8 = biological target: T5, USP8 (UniProt P40818)
T5 sequence (whole entry): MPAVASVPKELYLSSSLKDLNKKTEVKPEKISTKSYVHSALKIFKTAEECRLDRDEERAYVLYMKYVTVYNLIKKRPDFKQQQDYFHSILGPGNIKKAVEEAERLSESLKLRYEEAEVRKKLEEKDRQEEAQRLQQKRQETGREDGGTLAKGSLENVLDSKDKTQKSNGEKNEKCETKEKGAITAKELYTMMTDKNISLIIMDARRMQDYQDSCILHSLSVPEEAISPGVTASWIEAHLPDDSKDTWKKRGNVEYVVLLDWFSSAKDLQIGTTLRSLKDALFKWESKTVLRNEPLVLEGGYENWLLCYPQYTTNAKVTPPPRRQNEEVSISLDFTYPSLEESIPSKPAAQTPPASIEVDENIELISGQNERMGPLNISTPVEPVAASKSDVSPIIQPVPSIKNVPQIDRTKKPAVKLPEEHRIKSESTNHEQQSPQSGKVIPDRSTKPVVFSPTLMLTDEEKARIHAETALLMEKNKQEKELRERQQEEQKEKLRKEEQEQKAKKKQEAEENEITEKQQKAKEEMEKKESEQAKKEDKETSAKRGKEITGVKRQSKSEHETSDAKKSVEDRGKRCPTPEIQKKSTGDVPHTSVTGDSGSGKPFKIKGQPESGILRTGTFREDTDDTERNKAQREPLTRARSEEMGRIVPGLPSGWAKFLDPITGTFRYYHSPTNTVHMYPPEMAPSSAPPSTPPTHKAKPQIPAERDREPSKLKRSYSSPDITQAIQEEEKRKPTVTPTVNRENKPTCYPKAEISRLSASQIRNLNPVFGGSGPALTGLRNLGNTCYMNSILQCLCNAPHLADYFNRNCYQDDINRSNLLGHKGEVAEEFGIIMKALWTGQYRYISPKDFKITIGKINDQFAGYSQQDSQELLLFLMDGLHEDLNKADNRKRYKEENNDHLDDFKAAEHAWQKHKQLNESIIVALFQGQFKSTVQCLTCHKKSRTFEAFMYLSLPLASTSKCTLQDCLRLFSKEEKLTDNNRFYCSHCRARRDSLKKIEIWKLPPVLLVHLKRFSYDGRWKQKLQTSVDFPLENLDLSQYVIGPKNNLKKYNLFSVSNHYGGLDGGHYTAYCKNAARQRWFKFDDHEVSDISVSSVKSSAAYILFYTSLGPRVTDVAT
Summary of the method: as §1

USP9X = USP9X (UniProt Q93008)
Summary of the method: as §1

UniProt O00487 = biological target: UniProt O00487
Summary of the method: as §1

Measured: log2 ratio of Biotin-Ahx-Ub-VS probe labelling

Sequence of UniProt O00487 (O00487 whole entry): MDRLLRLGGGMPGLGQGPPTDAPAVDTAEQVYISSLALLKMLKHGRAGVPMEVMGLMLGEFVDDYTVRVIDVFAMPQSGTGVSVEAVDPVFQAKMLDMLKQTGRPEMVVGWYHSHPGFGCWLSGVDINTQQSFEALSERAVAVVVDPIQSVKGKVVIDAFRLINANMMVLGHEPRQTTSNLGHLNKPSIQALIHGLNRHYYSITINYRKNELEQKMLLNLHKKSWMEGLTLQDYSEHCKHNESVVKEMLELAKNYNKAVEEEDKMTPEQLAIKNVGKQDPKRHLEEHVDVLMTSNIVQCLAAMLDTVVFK
Sequence of USP46 (P62068 whole entry): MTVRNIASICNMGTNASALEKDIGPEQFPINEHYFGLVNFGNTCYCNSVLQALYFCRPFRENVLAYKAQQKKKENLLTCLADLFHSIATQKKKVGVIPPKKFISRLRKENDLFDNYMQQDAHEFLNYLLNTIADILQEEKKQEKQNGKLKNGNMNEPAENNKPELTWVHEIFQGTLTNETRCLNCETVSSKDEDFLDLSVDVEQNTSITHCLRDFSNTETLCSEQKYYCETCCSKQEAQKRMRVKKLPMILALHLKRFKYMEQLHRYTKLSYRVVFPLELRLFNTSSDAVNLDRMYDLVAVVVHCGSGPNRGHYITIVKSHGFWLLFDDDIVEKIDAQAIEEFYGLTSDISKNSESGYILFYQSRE
Sequence of USP54 (Q70EL1 whole entry): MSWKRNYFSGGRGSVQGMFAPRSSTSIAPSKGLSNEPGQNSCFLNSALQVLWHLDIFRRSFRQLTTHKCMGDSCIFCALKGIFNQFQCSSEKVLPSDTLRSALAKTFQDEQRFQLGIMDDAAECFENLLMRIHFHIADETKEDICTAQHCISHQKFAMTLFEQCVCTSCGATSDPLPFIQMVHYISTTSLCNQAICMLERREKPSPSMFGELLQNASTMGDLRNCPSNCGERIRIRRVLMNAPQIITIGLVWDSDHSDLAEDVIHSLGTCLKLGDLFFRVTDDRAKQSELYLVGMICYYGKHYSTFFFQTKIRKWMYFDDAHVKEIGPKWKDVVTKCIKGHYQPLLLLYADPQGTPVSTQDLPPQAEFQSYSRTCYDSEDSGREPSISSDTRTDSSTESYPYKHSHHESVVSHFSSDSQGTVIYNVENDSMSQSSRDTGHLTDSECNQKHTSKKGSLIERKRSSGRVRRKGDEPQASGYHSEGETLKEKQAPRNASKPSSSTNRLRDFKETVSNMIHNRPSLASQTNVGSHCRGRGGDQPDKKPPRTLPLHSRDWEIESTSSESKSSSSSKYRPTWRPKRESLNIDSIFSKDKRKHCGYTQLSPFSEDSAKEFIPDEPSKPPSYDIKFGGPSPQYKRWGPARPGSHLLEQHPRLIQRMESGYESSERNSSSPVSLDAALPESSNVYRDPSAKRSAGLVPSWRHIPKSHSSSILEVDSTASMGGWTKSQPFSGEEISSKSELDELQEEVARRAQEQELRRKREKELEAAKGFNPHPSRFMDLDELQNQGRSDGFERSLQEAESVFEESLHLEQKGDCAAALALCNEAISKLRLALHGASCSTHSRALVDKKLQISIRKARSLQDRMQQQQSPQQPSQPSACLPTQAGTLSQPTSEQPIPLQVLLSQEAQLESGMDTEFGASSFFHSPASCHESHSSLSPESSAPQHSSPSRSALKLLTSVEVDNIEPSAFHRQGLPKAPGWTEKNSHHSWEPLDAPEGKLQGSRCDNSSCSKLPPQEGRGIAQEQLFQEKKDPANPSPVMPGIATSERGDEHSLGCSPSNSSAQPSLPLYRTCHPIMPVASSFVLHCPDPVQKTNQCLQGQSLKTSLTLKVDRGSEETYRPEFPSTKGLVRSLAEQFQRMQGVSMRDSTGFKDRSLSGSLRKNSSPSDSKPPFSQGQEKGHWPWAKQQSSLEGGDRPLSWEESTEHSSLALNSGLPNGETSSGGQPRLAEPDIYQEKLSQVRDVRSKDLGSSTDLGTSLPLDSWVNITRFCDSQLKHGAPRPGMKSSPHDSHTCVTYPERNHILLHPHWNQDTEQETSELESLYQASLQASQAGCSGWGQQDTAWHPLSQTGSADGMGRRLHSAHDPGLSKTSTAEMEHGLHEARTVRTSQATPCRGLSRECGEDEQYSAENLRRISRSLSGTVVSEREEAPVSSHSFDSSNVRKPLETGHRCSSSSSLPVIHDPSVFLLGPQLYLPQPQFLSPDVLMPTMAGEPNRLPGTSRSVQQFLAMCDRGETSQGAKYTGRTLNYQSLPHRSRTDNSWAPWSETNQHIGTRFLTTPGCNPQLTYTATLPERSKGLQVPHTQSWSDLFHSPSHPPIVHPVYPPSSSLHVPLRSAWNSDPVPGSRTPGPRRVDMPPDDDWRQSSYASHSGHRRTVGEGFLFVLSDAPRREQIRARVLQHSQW
Sequence of USP9X (Q93008 whole entry): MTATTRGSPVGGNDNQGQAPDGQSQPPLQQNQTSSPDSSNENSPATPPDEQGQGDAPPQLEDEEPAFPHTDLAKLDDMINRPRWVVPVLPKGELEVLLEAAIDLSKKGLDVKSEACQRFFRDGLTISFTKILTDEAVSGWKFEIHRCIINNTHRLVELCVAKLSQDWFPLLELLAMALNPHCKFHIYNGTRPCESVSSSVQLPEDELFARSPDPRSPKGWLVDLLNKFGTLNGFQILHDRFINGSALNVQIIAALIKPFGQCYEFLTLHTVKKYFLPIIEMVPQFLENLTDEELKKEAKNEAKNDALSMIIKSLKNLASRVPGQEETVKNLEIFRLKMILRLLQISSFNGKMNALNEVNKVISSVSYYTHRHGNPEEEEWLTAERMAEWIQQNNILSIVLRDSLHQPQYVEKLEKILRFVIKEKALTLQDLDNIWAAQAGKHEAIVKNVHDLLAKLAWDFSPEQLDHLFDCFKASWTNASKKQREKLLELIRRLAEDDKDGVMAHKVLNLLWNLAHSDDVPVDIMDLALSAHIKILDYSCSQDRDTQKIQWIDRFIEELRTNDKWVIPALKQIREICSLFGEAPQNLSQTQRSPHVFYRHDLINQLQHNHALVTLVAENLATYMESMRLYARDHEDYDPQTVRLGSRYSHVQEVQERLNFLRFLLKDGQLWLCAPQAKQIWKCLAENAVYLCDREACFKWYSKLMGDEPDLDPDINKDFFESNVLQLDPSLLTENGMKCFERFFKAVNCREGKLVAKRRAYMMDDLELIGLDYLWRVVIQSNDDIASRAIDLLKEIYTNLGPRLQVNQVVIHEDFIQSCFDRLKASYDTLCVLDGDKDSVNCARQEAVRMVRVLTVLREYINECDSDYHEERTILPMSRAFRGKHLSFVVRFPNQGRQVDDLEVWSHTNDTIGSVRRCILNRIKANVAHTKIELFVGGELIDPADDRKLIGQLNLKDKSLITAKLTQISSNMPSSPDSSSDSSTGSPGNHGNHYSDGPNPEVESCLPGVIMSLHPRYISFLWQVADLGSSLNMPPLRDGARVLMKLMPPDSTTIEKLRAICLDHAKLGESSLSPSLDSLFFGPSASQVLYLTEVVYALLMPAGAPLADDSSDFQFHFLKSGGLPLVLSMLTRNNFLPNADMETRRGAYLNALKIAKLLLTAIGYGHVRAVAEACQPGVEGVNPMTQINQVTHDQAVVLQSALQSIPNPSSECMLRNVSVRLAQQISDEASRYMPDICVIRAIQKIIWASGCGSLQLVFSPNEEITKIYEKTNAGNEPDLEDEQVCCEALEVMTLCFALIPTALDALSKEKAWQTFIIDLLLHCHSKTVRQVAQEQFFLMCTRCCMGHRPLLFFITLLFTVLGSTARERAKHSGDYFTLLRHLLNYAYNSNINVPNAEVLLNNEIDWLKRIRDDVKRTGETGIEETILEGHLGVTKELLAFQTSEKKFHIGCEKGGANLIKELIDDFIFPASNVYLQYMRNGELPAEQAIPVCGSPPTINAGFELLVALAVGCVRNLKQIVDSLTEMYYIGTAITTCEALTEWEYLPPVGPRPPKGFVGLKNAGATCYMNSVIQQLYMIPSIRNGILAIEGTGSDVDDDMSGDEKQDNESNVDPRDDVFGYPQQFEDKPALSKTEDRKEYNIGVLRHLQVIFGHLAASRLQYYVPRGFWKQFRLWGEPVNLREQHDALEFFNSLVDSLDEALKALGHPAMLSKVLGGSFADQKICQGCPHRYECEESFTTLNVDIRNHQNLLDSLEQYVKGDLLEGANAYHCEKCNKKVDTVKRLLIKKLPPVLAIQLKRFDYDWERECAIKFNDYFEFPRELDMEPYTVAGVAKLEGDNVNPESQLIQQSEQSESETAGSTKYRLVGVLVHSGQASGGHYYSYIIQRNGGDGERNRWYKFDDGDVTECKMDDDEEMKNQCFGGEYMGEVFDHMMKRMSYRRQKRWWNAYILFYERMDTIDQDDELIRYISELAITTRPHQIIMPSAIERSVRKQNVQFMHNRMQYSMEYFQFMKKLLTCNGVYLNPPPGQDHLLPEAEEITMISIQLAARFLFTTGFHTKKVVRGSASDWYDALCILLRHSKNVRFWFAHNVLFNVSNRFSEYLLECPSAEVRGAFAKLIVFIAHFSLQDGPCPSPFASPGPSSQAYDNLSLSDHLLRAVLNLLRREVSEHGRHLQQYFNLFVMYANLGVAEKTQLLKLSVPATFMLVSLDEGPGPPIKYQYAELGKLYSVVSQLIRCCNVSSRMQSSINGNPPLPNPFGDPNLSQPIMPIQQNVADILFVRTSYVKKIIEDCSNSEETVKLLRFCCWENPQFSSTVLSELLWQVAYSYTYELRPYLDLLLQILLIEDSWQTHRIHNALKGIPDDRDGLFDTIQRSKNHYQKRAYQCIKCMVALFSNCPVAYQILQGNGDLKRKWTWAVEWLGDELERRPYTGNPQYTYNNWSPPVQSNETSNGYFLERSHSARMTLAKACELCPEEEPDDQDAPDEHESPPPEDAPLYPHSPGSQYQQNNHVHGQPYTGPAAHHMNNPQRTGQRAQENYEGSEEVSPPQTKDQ

Cc1ccc(N2CCC(NC(=O)CCl)C2=O)cc1 (stereo not given)
inactive: USP42 -0.0605 | USP46 0.123 | USP47 -0.186 | USP48 0.139 | USP5 0.412 | USP54 0.213 | USP7 -0.0706 | USP8 0.0227 | USP9X -0.0231 | UniProt O00487 -0.129

Reference: the supplement of paper PMC11732987, “Enantioselective OTUD7B fragment discovery through chemoproteomics screening and high-throughput optimisation” (Communications Chemistry, 2025)
